Potency data for 40 compounds are collected here from PubChem BioAssay (Tox21).

Inconclusive results are not listed. Where a call stands in place of a potency, no number is given. Active and inactive are the calls of the source. Calls follow the shape of the dose curve; as a rule, active = well fitted curve in the direction sought with a large enough effect in the repeat runs; inconclusive = weak or mixed curves; inactive = no such curve, though single readings can be large; an effect the other way counts as inactive or inconclusive.
Also: nearly all actives have a fitted effect of over 50% in size.

One assay in a line: A CellTox Green Cytotoxicity Assay to monitor cytotoxicity in HEK293 cells - 0 hour (AID 1224869). The following applies: CellTox Green fluorescence; series mostly up to 76.8 µM. Summed up: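 Each value comes from one timepoint of a single continuous run in which HEK293 cells with CellTox Green were exposed to compound for up to 40 h at 37 C, dye fluorescence rising with cell death.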
As to `Cc1ccc(Cl)c(Nc2ccccc2C(=O)O)c1Cl`, the Potency result was “inactive”.

As to `C=C(C)C(=O)OCCOCCOC(=O)C(=C)C`, the Potency result is “inactive”.

For `CC(C)(c1ccccc1)c1ccccc1`, the Potency result is “inactive”.

`c1ccc(C[n+]2cccc3ccccc32)cc1`: the Potency result is “inactive”.

Consider `CCC1CO1` (centres undefined), for which the Potency entry was “inactive”.

In the case of `Cc1cscn1`, the Potency result is “inactive”.

As to `CC1(C)S[C@@H]2[C@H](NC(=O)C(c3ccccc3)S(=O)(=O)O)C(=O)N2[C@H]1C(=O)O` (some centres undefined), the Potency result was “inactive”.

With `CC1(C)[C@@H](OC(=O)CCC(=O)O)CC[C@]2(C)[C@H]3C(=O)C=C4[C@@H]5C[C@@](C)(C(=O)O)CC[C@]5(C)CC[C@@]4(C)[C@]3(C)CC[C@@H]12`, the Potency result was “inactive”.

For the compound `CC(=O)Oc1ccc([N+](=O)[O-])cc1CCl`, the Potency result was “inactive”.

Take `CCCCCCCCCCCCCCN(CCO)CCO`: the Potency entry was “inactive”.

`O=C(/C=C/c1ccc(O)c(O)c1)O[C@@H]1C[C@@](OC(=O)/C=C/c2ccc(O)c(O)c2)(C(=O)O)C[C@@H](O)[C@@H]1O`: the Potency entry was “inactive”.

For the compound `O[C@@H]1CO[C@H]2[C@@H]1OC[C@@H]2O`, the Potency result is “inactive”.

Turning to `O=c1[nH]ncc2ccccc12`, the Potency result was “inactive”.

In the case of `O=C(CCCN1CC=C(n2c(=O)[nH]c3ccccc32)CC1)c1ccc(F)cc1`, the Potency result was “inactive”.

For `C=C/C(C)=C/C/C=C(\C)CCC=C(C)C`, the Potency entry is “inactive”.

Turning to `CCOC(=O)c1ccc(C#Cc2ccc3c(c2)C(C)(C)CCS3)nc1`, the Potency entry is “inactive”.

With `CCCCCCCCN`, the Potency entry was “inactive”.

For the compound `CC1CC(C)C(=O)C1=O` (centres undefined), the Potency entry is “inactive”.

Turning to `COC(=O)CCS`, the Potency result is “inactive”.

In the case of `Cc1ccc2c(Br)cc(Br)c(O)c2n1`, the Potency entry was “inactive”.

Turning to `CCC(OCCCOC)OC(C)=O` (centres undefined), the Potency result is “inactive”.

As for `CO[C@]1(NC(=O)CSC(F)F)C(=O)N2C(C(=O)O)=C(CSc3nnnn3CCO)CO[C@H]21`, the Potency result was “inactive”.

On to `CCCCCCC(C)(C)C(=O)O`, for which the Potency result was “inactive”.

With `O=C1CCCCCCCCCCOCCCCO1`, the Potency result is “inactive”.

`CCn1cc(C(=O)O)c(=O)c2cc(F)c(N3CCNCC3)cc21`: the Potency result was “inactive”.

For `CCOc1ccccc1O[C@H](c1ccccc1)[C@H]1CNCCO1`, the Potency entry is “inactive”.

In the case of `Cc1[nH]cnc1CN1CCc2c(c3ccccc3n2C)C1=O`, the Potency result was “inactive”.

As to `CCCCCCCC/C=C\CCCCCCCCCCCC(=O)O`, the Potency result was “inactive”.

Consider `Oc1cc2c(cc1O)[C@H]1c3ccc(O)c(O)c3OC[C@@]1(O)C2`, for which the Potency entry was “inactive”.

As to `O=C(OC(=O)c1ccccc1)c1ccccc1`, the Potency result is “inactive”.

For `Brc1cc(Br)c(Oc2cc(Br)c(Br)cc2Br)cc1Br`, the Potency entry was “inactive”.

In the case of `CCN(CC)CCNC(=O)COc1ccc(OC)cc1`, the Potency entry is “inactive”.

For the compound `NNC(=O)CP(=O)(c1ccccc1)c1ccccc1`, the Potency result is “inactive”.

Take `C=C(C)CCCC(C)CCO` (centres undefined): the Potency entry is “inactive”.

Take `O=C(O)CCC(=O)C(=O)O`: the Potency entry is “inactive”.

Regarding `Nc1ccc(N=Nc2ccccc2)c(N)c1`, the Potency result was “inactive”.

In the case of `CC(C)=CCC1C(=O)N(c2ccccc2)N(c2ccccc2)C1=O`, the Potency entry was “inactive”.

Consider `COC(=O)CS`, for which the Potency result is “inactive”.

Consider `CC(=O)OCC[N+](C)(C)C`, for which the Potency result is “inactive”.

Take `NCCNCCO`: the Potency entry was “inactive”.

A further assay in a line: qHTS RealTime-Glo MT Cell Viability Assay in HepG2 cells - 40 hour (AID 1224870). Also: potency is read from the fitted curve at half-maximal effect. The note with it: RealTime-Glo luminescence; series mostly up to 76.8 µM. Summed up: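 HepG2 cells mixed with RealTime-Glo MT reagents (NanoLuc plus cell-permeant prosubstrate) were seeded at 600 cells/well, incubated 5 h at 37 C/5% CO2, then pinned with compounds in DMSO; nonlytic luminescence tracked viability during 40 h treatment.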
For the compound `Cc1ccc(Cl)c(Nc2ccccc2C(=O)O)c1Cl`, the Potency entry was “inactive”.

`C=C(C)C(=O)OCCOCCOC(=O)C(=C)C`: the Potency result was “inactive”.

As to `CC(C)(c1ccccc1)c1ccccc1`, the Potency entry was “inactive”.

Consider `c1ccc(C[n+]2cccc3ccccc32)cc1`, for which the Potency result was “inactive”.

As to `CCC1CO1` (centres undefined), the Potency entry was “inactive”.

Consider `Cc1cscn1`, for which the Potency result was “inactive”.

`CC1(C)S[C@@H]2[C@H](NC(=O)C(c3ccccc3)S(=O)(=O)O)C(=O)N2[C@H]1C(=O)O` (some centres undefined): the Potency entry is “inactive”.

For the compound `CC1(C)[C@@H](OC(=O)CCC(=O)O)CC[C@]2(C)[C@H]3C(=O)C=C4[C@@H]5C[C@@](C)(C(=O)O)CC[C@]5(C)CC[C@@]4(C)[C@]3(C)CC[C@@H]12`, the Potency entry was “inactive”.

With `CC(=O)Oc1ccc([N+](=O)[O-])cc1CCl`, the Potency entry is “inactive”.

For `CCCCCCCCCCCCCCN(CCO)CCO`, the Potency was 17.4 µM (active).

In the case of `O[C@@H]1CO[C@H]2[C@@H]1OC[C@@H]2O`, the Potency entry is “inactive”.

For the compound `O=c1[nH]ncc2ccccc12`, the Potency entry was “inactive”.

Regarding `O=C(CCCN1CC=C(n2c(=O)[nH]c3ccccc32)CC1)c1ccc(F)cc1`, the Potency result is “inactive”.

In the case of `C=C/C(C)=C/C/C=C(\C)CCC=C(C)C`, the Potency result is “inactive”.

Regarding `CCOC(=O)c1ccc(C#Cc2ccc3c(c2)C(C)(C)CCS3)nc1`, the Potency result is “inactive”.

Regarding `CCCCCCCCN`, the Potency entry is “inactive”.

Take `COC(=O)CCS`: the Potency result is “inactive”.

Take `Cc1ccc2c(Br)cc(Br)c(O)c2n1`: the Potency result was “inactive”.

As to `CCC(OCCCOC)OC(C)=O` (centres undefined), the Potency entry is “inactive”.

In the case of `CO[C@]1(NC(=O)CSC(F)F)C(=O)N2C(C(=O)O)=C(CSc3nnnn3CCO)CO[C@H]21`, the Potency result is “inactive”.

In the case of `CCCCCCC(C)(C)C(=O)O`, the Potency result is “inactive”.

`O=C1CCCCCCCCCCOCCCCO1`: the Potency result is “inactive”.

As to `CCn1cc(C(=O)O)c(=O)c2cc(F)c(N3CCNCC3)cc21`, the Potency result is “inactive”.

Turning to `CCOc1ccccc1O[C@H](c1ccccc1)[C@H]1CNCCO1`, the Potency entry is “inactive”.

Take `Cc1[nH]cnc1CN1CCc2c(c3ccccc3n2C)C1=O`: the Potency entry was “inactive”.

Take `CCCCCCCC/C=C\CCCCCCCCCCCC(=O)O`: the Potency result is “inactive”.

For `O=C(OC(=O)c1ccccc1)c1ccccc1`, the Potency entry is “inactive”.

Turning to `CCN(CC)CCNC(=O)COc1ccc(OC)cc1`, the Potency entry was “inactive”.

`NNC(=O)CP(=O)(c1ccccc1)c1ccccc1`: the Potency result was “inactive”.

As for `C=C(C)CCCC(C)CCO` (centres undefined), the Potency entry was “inactive”.

Consider `Nc1ccc(N=Nc2ccccc2)c(N)c1`, for which the Potency result is “inactive”.

With `CC(C)=CCC1C(=O)N(c2ccccc2)N(c2ccccc2)C1=O`, the Potency entry was “inactive”.

As for `COC(=O)CS`, the Potency entry is “inactive”.

`NCCNCCO`: the Potency result is “inactive”.
